In PubChem BioAssay (NCI) one finds growth data, which are given here for 14 compounds.

SMILES strings stand for the structures. The panel holds about 83,000 compounds, 20% with a hit somewhere; the sample as a whole holds those more often.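 For each line, cells grew in 96-well plates with the test compound present at a single concentration for 48 hours.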 A number with no mark means an inactive call. Active and inactive are the calls of the source. How the source made its calls: active means growth percent below 10; inactive means the rest.

Assay in all cases: NCI-60 one-dose screen, 48 h (100 = growth as untreated, 0 = no growth, -100 = all killed)
Common to all, as to conditions: 10 µM unless noted

Experiment [1] relates to HCT-15 colon.
Experiment [2] has as its system HT29 colon.
Experiment [3] concerns SNB-75 CNS.
Experiment [4] relates to SNB-19 CNS.
For experiment [5], the system named is U251 CNS.
For experiment [6], the system named is PC-3 prostate.
Experiment [7] deals with SK-MEL-5 melanoma.
Experiment [8] has as its system UACC-62 melanoma.
For experiment [9], the system named is LOX IMVI melanoma.
The test system of experiment [10] is SK-MEL-28 melanoma.

On to `O=[N+]([O-])c1cccc(N=C(Nc2cccc([N+](=O)[O-])c2)c2ccccc2)c1`, for which the growth in [1] is 68.3%; in [2], 47.5%; in experiment [3], 84.2%; in experiment [4], 92.4%; in experiment [5], 82.6%; in [6], 51.6%. Also, the growth in experiment [7] is 70.5%; in [8], 70%; in [9], 97%; in experiment [10], 96.3%.

Turning to `Clc1ccc(Nc2ncnc3c2sc2ncccc23)c(Cl)c1`, the growth in experiment [1] was 47.7%; in experiment [2], 39.4%; in experiment [3], 42.3%; in experiment [4] it was 27.4%; in [5] it was 27%; in experiment [6] it was 49.5%. Moreover, the growth in experiment [7] is 28%; in [8], 12.7%; in experiment [9] it was 4.08% (active); in experiment [10], 65.9%.

Take `O=C1C=CC(=O)N1c1cccc(N2C(=O)C=CC2=O)c1`: the growth in [1] was 23.1%; in [2] it was 23.5%; in [3], 96%; in experiment [4], 147%; in [5], 111%; in [6] it was 99.9%. In addition, the growth in [7] is 116%; in experiment [8], 109%; in [9] it was 73.5%; in [10] it was 108%.

`CCN(CC)Cc1cc(Nc2nc(NC3CCC(N(C)C)CC3)c3ccccc3n2)ccc1OC` (stereo not given): the growth in experiment [1] was 94.7%; in experiment [2] it was 14.2%; in experiment [3], 72.3%; in experiment [4], 89.4%; in [5] it was 50.5%; in [6], 62.6%. Also, the growth in experiment [7] was 45.7%; in experiment [8], 98.4%; in experiment [9] it was 33.7%; in [10], 20.6%.

Take `COC(=O)C(C)NC1=C(Cl)C(=O)C(NC(C)C(=O)OC)=C(Cl)C1=O` (stereo not given): the growth was 92.6% in experiment [1]; 98.2% in [2]; 86% in experiment [3]; 94% in [4]; 98% in experiment [5]; 92% in experiment [6]. Besides, the growth in experiment [7] is 79.2%; in experiment [8], 99.8%; in [9], 91.1%; in experiment [10], 111%.

`Clc1ccc(-c2nc(Br)cn3ccnc23)cc1`: the growth in experiment [1] is 86.1%; in experiment [2] it was 87.6%; in [3] it was 91%; in experiment [4], 82.5%; in experiment [5], 78.2%; in experiment [6], 81.6%. For the same compound, the growth in experiment [7] was 80.7%; in experiment [8], 77.4%; in [9], 77.8%; in experiment [10], 100%.

`Cc1ccc(NC(=O)c2[nH]c(SCCN(C)C)nc2-c2ccc(F)cc2)cc1C#Cc1cnc2cccnn12`: the growth in experiment [1] is -19.6% (active); in experiment [2] it was -14.9% (active); in experiment [3] it was -59.7% (active); in [4] it was 21.4%; in experiment [5], -58.8% (active); in experiment [6], 34%. The growth was 45.5% in experiment [7], 35.8% in [8], -49.2% (active) in experiment [9] and -72.4% (active) in experiment [10].

On to `O=c1cc(N2CCOCC2)oc2c(-c3ccc4c(c3)OCCO4)csc12`, for which the growth in experiment [1] is 16.9%; in experiment [2], 10.8%; in [3], -16.6% (active); in [4] it was 25.6%; in experiment [5], 31.2%; in experiment [6], 21.8%. Further, the growth was -7.05% (active) in experiment [7], -1.9% (active) in experiment [8], 10.3% in [9] and 22.3% in experiment [10].

As to `COc1cc(C2CC(c3cccc(Nc4ccnc5cc(Cl)ccc45)c3)=NN2c2ccccc2)cc(OC)c1OC` (stereo not given), the growth was 67.1% in experiment [1]; 59.7% in [2]; 79.2% in [3]; 90.9% in experiment [4]; 78.8% in experiment [5]; 55.2% in experiment [6]. Besides, the growth in experiment [7] is 62.1%; in [8], 9.18% (active); in experiment [9], 46.1%; in [10], 67.2%.

As to `O=C(O)c1cn(-c2ccccc2)nc1-c1ccc(O)cc1`, the growth in [1] was 98.4%; in experiment [2], 94.7%; in experiment [3], 86.1%; in [4], 97.4%; in [5], 96.4%; in [6], 91.2%. Further, the growth in [7] is 106%; in experiment [8] it was 90.8%; in [9], 91.7%; in experiment [10], 101%.

In the case of `CCOCC(O)(c1ccc(Cl)cc1)c1ccc(Cl)cc1`, the growth in [1] was 88.6%; in experiment [2], 81.4%; in experiment [3], 103%; in experiment [4], 106%; in experiment [5], 95.9%; in experiment [6], 88.8%. The growth in [7] was 96.1%; in experiment [8], 87%; in experiment [9], 94.8%; in [10] it was 108%.

On to `Cc1ccc(NC(=O)c2nc(S(C)(=O)=O)oc2-c2ccc(F)cc2)cc1Nc1ccc2ncn(C)c(=O)c2c1`, for which the growth in experiment [1] was 3.34% (active); in [2], 15.8%; in [3], 105%; in experiment [4] it was 126%; in experiment [5], 69.7%; in experiment [6] it was 88.6%. The growth is 78.9% in experiment [7], 85.8% in [8], -71.5% (active) in experiment [9] and 82.1% in [10].

In the case of `CC(COC(=O)c1ccccc1)N1CC2CCC(C1)O2` (stereo not given), the growth was 99.7% in [1]; 107% in experiment [2]; 93.7% in experiment [3]; 102% in experiment [4]; 98.7% in [5]; 91.6% in [6]. For the same compound, the growth is 101% in experiment [7], 100% in experiment [8], 98% in experiment [9] and 104% in experiment [10].

Take `CCOc1cccc(/C=N/NC(=O)Cc2ccc(Nc3ccnc(C(F)(F)F)c3)cc2)c1O`: the growth in experiment [1] was 17.3%; in experiment [2], 85%; in [3], 39.4%; in experiment [4], 28%; in experiment [5], 20.6%; in experiment [6], 50%. Further, the growth in experiment [7] was -36% (active); in experiment [8], -5.55% (active); in experiment [9] it was 2.43% (active); in experiment [10], 60.6%.
